Compound activity: PubChem, ICCB-Longwood Screening Facility, Harvard Medical School
Vaccinia pol inh – blocks vaccinia virus processive DNA synthesis | in vitro processive DNA synthesis, absorbance read-out; active compounds read low | normalized absorbance, % (concentration not given with the values) | hit rate 0.94% among 46,000; in the data active means normalized absorbance mostly below about 85%, no sharp cut-off; inactive means mostly above about 86%
The depositor's hits bear a star; ! = repeats disagree. Only a selection was taken, and hits are over-represented in it overall.

SMILES | Vaccinia pol inh
CCN1CCN(C(=O)C(C)n2c(C)c3cnn(-c4ccccc4)c(=O)c3c2C)CC1 (configuration not stated) | 106.7
O=C(CC(C(=O)O)N(Cc1ccccc1)Cc1ccccc1)c1ccc(Cl)cc1 (configuration not stated) | 98.7
CC(C)C(C(=O)O)N1C(=O)/C(=C/c2ccccc2)SC1=S (configuration not stated) | 83.0*
CC(Cc1ccccc1)NC(=O)c1cnc[nH]1 (configuration not stated) | 101.2
CSc1nnc(NC(=O)c2ccc(Cl)cc2Cl)s1 | 100.6
CCn1c2c(c3cc(Br)ccc31)CCCC2=O | 100.4
O=C1Nc2ccccc2/C1=C/C(=O)c1ccccc1 | 100.3
O=C1CC(c2cccc(O)c2)Nc2ccc3ccccc3c21 (configuration not stated) | 61.9*
O=C(NCCN1CCCC1)C1=Cc2sc3c(c2CS1)CCCC3 | 73.6*
O=C(O)CCC1CCCCCCCCCCC1 | 73.9*
CN(C)CCc1cc2c(c3c1ccc1ccccc13)OCO2 | 11.1*
Cc1nnc(C)n1/N=C\c1cccc(OCc2ccccc2)c1 | 99.8
Cc1cc(Cl)ccc1NS(=O)(=O)c1ccc2c(c1)[C@H]1C=CC[C@H]1[C@@H](c1ccccc1)N2 | 100.7
CC(=O)OCC1=C(C(=O)O)N2C(=O)[C@@H](NC(=O)CCCC(N)C(=O)O)C2SC1 (some centres not stated) | 87.9
Cc1ccc(-n2c(=O)c3c(c4cc(C)ccc4n3C)n(CC(N)=O)c2=O)cc1 | 93.2
O=C(Cn1ncc2c(=O)oc3ccccc3c21)NCCCN1CCN(c2ccccc2F)CC1 | 103.4
CN(C)C(CC(=O)Nc1cccc(C(F)(F)F)c1)C(=O)O (configuration not stated) | 81.8
CC1CN(C(=O)N2CCC(C(=O)O)CC2)c2cc(Cl)ccc2O1 (configuration not stated) | 67.7*
COc1ccc(SCC(=O)NCc2ccc3c(c2)OCO3)cc1 | 93.3
Cn1c(=O)c2ccccc2n2c(=S)sc(-c3ccccc3)c12 | 100.2
Cc1c(C=Nc2cccc3nsnc23)c(=O)n2c([nH]c3ccccc32)c1C#N | 99.8
Nn1c(Cn2ccnc2)nnc1Cn1ccnc1 | 100.0
CC1(C)CN(c2ccc(Cl)cc2C(=O)c2ccccc2)C1=O | 98.1
Cc1noc(C)c1S(=O)(=O)NC(C)C | 94.1
Cc1cc(=O)[nH]c(/N=C(\N)Nc2ccccc2)n1 | 100.3
SMILES | Vaccinia pol inh
O=C(Nc1cccc(C2=NCCN2)c1)Nc1cccc(C2=NCCN2)c1 | 78.4*
CCOC(=O)NS(=O)(=O)c1ccc(C)cc1 | 99.8
CCC(Sc1nnc2sc3ccccc3n12)C(=O)OC (configuration not stated) | 105.5
Cc1ccc(Cn2nnc3c(=O)n(Cc4cccc(C)c4)cnc32)cc1 | 96.5
O=C1OC(=Nc2ccccc2)c2ccccc21 | 103.4
O=C(/C=C/C(=O)c1ccc2ccccc2c1)c1ccccc1 | 98.1
NC(=O)NC(=O)Cc1ccccc1 | 101.6
O=C(O)c1oc2ccccc2c1CSc1ccccn1 | 90.4
COc1ccc(NC(=O)[C@H](CCS(C)(=O)=O)N2Cc3ccccc3C2=O)cc1Cl | 103.6
O=C([C@H](Cc1ccccc1)N1Cc2ccccc2C1=O)N1CCN(c2ccccc2)CC1 | 100.7
COc1ccc(Nc2nc(N3CCN(C)CC3)nc3ccccc23)c(OC)c1 | 52.7*
O=C(O)c1c(-c2ccccc2)oc2ccc(OCc3ccc(Cl)cc3)cc12 | 89.4
Cc1cc(C[n+]2nc(-c3ccccc3)sc2N)c2ncccc2c1 | 94.0
CCOc1ccccc1N(C)C(=O)COc1cc(=O)n(C)c2ccccc12 | 88.5
O=C(Nc1cccc(Cl)c1)c1ccc(S(=O)(=O)N2CCCC2)cc1 | 99.4
O=C(O)C12CC3CC(C1)CC(n1ncc(NCCc4ccccc4)c(Cl)c1=O)(C3)C2 | 91.9
CCSC1=NC(C)(C)C=C(C)N1 | 117.8
C[n+]1ccc(/C=C\c2ccco2)c2ccccc21 | 90.9
O=C(CCC1CC(=O)Nc2ccccc21)NCc1ccccc1 (configuration not stated) | 84.4
COCCN1C(=O)/C(=C2/C(=O)N(Cc3ccc(C)cc3)c3ccccc32)SC1=S | 98.2
COc1ccc(C2N(c3ccc(OC)cc3)C(=O)C23CCCC3)cc1 (configuration not stated) | 105.6
CC(C)[C@@H]1NC(=O)[C@H](Cc2ccccc2)NC(=O)[C@@H](CC(=O)O)NC(=O)CNC(=O)[C@H](CCCN=C(N)N)NC1=O | 100.8
CC(C)C(=O)Nc1nnc(-c2ccc(Cl)cc2)s1 | 100.0
O=C(O)CCC(=O)N1CCN(C2c3ccccc3-c3ccccc32)CC1 | 103.3
Cc1ccc(C(=O)Nc2nnc(-c3ccccc3)s2)cc1 | 100.5
SMILES | Vaccinia pol inh
Cc1csc2c(N3CCN(C(=O)NC(C)(C)C)CC3)ncnc12 | 60.3*
O=C1CC(c2ccccc2)c2c(ccc3ccccc23)N1 (configuration not stated) | 83.5*
COc1ccc(-c2coc3cc4oc(=O)c(CC(=O)O)c(C)c4cc23)cc1 | 86.1
Cc1cc(OCC(=O)NC(Cc2c[nH]c3ccccc23)C(=O)O)cc(C)c1Cl (configuration not stated) | 59.8*
NC(=S)c1sccc1CS(=O)c1ccc(Cl)cc1 (configuration not stated) | 100.2
O=C1c2ccccc2-c2onc3c(Br)cc(NCc4ccccc4)c1c23 | 98.9
N#CC1=C(N=Cc2cc(Cl)cc(Cl)c2O)CCC1 | 83.0*
Cc1nnc(Sc2cc(C(=O)NCCCN3CC(C)CC(C)C3)c3ccccc3n2)s1 (configuration not stated) | 69.3*
O=C(/C=C/c1ccco1)N1CCN(Cc2ccccc2)CC1 | 92.8
O=C1Nc2ccccc2/C1=C\c1cn(CC(=O)N2CCCC2)c2ccccc12 | 92.8
CN1/C(=C\C=C2C(=O)CC(C)(C)CC2=O)C(C)(C)c2ccccc21 | 100.5
O=C(CSc1nc(-c2ccccc2)[nH]c1-c1ccccc1)Nc1ccccc1 | 89.4
